Data published in ChEMBL document CHEMBL3988442, “University of Dundee, Small-Polar-MMV Screening Library” (2021).
For part of these data: Potency and affinity values are given separately.

What was measured:
Design in all cases: scale not given: direction of the effect not stated beside the values
[1] = biological target: Protein translocase subunit SecA (Escherichia coli (strain K12)) (UniProt P10408); assay: Assay to Identify E. coli SecA ATPase Inhibitors; type: functional; details: 30 µM
[2] = biological target: T1, Ubiquitin-activating enzyme e1, putative (Leishmania donovani (strain BPK282A1)) (UniProt E9BSI1); assay: Leishmania donovani Ubiquitin Activating Enzyme (LdE1); type: functional; details: 30 µM
T1 sequence (whole entry): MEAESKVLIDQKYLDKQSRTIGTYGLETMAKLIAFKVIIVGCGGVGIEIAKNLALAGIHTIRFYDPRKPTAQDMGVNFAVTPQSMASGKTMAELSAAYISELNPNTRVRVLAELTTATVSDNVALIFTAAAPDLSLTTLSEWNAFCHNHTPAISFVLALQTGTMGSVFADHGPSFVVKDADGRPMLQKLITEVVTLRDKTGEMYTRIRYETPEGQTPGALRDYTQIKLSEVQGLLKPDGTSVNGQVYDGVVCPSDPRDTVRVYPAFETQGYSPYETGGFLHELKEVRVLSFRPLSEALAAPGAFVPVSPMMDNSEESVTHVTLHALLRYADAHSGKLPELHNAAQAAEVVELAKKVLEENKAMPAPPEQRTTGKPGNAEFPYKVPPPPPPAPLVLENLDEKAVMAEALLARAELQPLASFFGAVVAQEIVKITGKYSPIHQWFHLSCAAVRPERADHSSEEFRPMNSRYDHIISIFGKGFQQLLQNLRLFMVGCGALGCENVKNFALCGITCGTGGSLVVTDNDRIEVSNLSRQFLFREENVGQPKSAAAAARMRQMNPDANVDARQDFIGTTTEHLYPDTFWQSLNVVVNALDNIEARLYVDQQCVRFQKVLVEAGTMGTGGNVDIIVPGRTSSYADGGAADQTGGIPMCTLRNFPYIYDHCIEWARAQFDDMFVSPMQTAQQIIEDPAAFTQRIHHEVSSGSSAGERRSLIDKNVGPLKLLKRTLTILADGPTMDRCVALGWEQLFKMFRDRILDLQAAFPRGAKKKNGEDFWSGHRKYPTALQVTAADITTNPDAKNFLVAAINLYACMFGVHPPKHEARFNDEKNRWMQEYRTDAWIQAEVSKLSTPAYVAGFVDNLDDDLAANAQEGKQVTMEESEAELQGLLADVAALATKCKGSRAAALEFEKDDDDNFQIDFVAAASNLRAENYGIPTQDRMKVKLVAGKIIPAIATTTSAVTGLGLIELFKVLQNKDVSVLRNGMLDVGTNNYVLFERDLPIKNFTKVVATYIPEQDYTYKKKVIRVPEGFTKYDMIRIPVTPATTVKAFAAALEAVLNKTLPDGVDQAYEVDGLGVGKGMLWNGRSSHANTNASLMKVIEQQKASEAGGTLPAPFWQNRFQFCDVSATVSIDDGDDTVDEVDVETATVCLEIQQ

[3] = biological target: T2, Aspartate--tRNA(Asp/Asn) ligase (Mycobacterium tuberculosis (strain ATCC 25618 / H37Rv)) (UniProt P9WFW3); assay: Assay for Asp RNA synthetase-1 from Mycobacterium tuberculosis; type: functional; details: 30 µM; also: in the data most compounds retested in dose-response had high values
T2 sequence (whole entry): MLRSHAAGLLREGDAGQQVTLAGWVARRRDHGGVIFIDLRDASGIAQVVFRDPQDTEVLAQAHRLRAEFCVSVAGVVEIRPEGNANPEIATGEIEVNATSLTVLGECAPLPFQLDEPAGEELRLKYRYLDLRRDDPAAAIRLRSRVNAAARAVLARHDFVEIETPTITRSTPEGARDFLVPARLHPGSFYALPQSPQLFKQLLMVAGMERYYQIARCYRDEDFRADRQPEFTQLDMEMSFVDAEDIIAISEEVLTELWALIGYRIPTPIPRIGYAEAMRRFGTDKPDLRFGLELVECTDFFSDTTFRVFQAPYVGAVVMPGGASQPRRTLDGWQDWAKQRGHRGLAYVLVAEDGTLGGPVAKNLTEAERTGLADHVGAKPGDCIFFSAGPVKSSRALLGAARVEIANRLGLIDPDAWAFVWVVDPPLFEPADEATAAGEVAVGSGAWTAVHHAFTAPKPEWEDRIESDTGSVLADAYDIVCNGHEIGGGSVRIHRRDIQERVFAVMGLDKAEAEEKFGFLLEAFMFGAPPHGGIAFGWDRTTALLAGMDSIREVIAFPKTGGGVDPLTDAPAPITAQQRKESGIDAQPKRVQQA

[4] = biological target: AMP-activated protein kinase, AMPK (Homo sapiens) (UniProt P54646+O43741+P54619+Q9UGJ0+Q9Y478+Q13131+Q9UGI9); assay: AMP-dependent Kinase enzyme assay. An in vitro enzyme assay that detects ADP turnover that is directly proportional to AMPK activity. This uses naive AMPK that is activated during the assay with MK-8722; type: functional; details: 30 µM
[5] = biological target: Sialic acid-binding Ig-like lectin 9 (Homo sapiens) (UniProt Q9Y336); assay: Hs-Siglec9 ALPHAscreen SOP 20170721; details: 10 µM
Chain of Sialic acid-binding Ig-like lectin 9 (Homo sapiens) (Q9Y336 whole entry): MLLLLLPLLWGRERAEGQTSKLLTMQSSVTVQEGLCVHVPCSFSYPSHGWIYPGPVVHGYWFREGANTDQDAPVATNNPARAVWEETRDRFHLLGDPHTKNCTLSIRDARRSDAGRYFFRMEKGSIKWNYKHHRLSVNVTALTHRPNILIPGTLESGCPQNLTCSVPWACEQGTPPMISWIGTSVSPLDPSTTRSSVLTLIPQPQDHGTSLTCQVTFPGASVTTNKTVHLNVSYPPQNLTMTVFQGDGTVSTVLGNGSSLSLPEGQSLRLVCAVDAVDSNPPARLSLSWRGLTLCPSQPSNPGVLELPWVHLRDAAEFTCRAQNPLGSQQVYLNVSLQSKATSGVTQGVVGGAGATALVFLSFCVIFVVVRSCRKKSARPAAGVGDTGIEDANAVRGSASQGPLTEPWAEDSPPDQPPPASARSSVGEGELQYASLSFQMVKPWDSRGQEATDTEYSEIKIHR

Trypanosoma cruzi = assay: Trypanosoma cruzi phosphomannomutase and mannose-1-phosphate guanylyltransferase assay; type: functional; details: 10 µM
[6] = biological target: T3, Arginase-2, mitochondrial (Homo sapiens) (UniProt P78540); assay: in vitro enzyme assay to detect the production of urea directly proportional to the activity of Arginase II; type: functional; details: 33.3 µM; also: in the data most compounds retested in dose-response had high values
T3 sequence (whole entry): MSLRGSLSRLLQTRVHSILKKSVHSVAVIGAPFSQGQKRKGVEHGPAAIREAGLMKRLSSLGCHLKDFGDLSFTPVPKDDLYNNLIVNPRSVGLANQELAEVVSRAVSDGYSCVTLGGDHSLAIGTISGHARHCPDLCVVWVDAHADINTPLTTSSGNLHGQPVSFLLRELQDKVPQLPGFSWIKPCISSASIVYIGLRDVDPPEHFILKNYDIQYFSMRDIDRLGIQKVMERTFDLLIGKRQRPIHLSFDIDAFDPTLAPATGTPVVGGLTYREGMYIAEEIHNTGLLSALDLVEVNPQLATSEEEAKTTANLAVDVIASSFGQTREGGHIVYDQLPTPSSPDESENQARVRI

[7] = biological target: T4, Proteasome subunit beta (Trypanosoma cruzi) (UniProt O96673); assay: Trypanosoma cruzi proteasome chymotrypsin-like activity (TcProtChymo) assay.; also: in the data most compounds retested in dose-response had high values; type: functional; details: 9.37 µM
T4 sequence (whole entry): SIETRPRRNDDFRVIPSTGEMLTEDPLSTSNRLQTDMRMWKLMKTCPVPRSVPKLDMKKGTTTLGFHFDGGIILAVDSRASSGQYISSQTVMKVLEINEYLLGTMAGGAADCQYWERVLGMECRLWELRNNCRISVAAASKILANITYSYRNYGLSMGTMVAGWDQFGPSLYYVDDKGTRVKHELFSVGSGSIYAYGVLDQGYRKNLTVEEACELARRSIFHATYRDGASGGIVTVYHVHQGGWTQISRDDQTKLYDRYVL

Homo sapiens = species on record: Homo sapiens; assay: To identify inhibition of the IFN signalling (Jak-Stat) pathway via expression of an eGFP reporter gene under the control of an IFN-stimulated response element (ISRE) containing MxA promoter.; type: functional; details: 30 µM
[8] = biological target: Shiga toxin 2 (Escherichia coli O157:H7) (UniProt P09385+P09386); assay: E. coli 0.157:H7 Shiga Toxin SOP - stx2 screening assay; type: functional; details: 30 µM
[9] = biological target: T5, Tyrosyl-tRNA synthetase, putative (Trypanosoma cruzi (strain CL Brener)) (UniProt Q4DSP6); assay: Trypanosoma cruzi tyrosyl tRNA synthetase (TcYRS) _High Tyrosine SOP; type: functional; details: 30 µM; also: in the data most compounds retested in dose-response had high values
T5 sequence (whole entry): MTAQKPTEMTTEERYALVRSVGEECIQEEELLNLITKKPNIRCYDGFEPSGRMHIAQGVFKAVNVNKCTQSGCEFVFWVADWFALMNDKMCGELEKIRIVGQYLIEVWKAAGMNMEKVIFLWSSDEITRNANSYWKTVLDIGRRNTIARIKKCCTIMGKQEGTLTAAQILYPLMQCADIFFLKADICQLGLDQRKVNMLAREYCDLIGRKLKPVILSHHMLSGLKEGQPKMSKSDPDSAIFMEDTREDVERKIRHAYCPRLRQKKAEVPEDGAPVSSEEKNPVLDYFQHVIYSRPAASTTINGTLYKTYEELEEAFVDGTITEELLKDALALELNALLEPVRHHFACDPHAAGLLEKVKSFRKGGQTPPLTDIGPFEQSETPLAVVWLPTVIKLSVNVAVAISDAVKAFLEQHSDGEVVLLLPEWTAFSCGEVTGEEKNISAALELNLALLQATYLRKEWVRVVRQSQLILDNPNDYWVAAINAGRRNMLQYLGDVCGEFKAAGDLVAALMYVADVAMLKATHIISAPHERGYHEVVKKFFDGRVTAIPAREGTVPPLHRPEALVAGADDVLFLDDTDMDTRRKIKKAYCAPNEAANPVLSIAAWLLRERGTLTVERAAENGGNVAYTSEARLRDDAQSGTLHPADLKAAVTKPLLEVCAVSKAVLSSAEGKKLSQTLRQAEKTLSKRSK

[10] = biological target: T5, Tyrosyl-tRNA synthetase, putative (Trypanosoma cruzi (strain CL Brener)); assay: Trypanosoma cruzi tyrosyl tRNA synthetase (TcYRS) SOP; type: functional; details: 30 µM
[11] = biological target: Chromo domain-containing protein 1 (Saccharomyces cerevisiae (strain ATCC 204508 / S288c) (Baker's yeast)) (UniProt P32657); assay: ScCHD-1 Enzyme Inhibition Assay; type: functional; details: 30 µM; also: in the data most compounds retested in dose-response had high values
Chain of Chromo domain-containing protein 1 (Saccharomyces cerevisiae (strain ATCC 204508 / S288c) (Baker's yeast)) (P32657 whole entry, the tested form may be a part): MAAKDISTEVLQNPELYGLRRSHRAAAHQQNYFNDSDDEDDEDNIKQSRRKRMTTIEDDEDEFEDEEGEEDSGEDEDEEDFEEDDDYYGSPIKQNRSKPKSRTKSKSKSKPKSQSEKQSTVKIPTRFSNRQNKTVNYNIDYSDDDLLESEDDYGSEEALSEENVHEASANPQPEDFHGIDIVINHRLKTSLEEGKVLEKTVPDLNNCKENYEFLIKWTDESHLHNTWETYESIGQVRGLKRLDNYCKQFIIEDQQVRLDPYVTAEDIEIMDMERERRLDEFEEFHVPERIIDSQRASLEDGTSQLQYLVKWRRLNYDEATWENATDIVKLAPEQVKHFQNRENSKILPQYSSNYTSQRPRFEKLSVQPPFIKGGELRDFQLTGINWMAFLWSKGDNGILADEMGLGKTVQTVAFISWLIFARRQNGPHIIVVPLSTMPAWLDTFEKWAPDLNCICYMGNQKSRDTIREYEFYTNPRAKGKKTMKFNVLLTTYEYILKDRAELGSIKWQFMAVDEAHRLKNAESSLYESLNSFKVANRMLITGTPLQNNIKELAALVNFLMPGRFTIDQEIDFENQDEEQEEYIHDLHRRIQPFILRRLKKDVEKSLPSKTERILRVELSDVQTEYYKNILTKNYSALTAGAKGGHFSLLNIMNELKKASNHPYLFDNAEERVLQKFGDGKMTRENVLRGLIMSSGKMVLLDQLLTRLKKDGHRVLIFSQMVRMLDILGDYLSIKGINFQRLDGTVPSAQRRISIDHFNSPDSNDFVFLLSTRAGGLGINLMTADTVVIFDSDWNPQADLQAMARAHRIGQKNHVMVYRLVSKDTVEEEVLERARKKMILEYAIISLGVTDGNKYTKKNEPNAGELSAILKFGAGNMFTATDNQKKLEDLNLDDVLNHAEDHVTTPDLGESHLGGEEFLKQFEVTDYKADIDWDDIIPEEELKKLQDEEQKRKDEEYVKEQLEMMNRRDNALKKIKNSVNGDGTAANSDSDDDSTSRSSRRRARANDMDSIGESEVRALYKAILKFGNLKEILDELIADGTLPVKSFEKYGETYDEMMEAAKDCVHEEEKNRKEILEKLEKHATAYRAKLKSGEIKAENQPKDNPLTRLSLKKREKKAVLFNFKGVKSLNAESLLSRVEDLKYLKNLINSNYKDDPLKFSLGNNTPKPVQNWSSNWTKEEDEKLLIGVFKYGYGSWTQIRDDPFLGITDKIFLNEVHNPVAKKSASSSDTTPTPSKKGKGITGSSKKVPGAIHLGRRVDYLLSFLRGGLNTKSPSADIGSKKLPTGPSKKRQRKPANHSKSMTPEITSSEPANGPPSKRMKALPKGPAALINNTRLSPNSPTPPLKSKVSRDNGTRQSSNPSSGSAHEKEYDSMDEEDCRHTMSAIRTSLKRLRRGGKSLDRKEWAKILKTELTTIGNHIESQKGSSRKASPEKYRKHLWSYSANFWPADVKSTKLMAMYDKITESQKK

Chain of Protein translocase subunit SecA (Escherichia coli (strain K12)) (P10408 whole entry): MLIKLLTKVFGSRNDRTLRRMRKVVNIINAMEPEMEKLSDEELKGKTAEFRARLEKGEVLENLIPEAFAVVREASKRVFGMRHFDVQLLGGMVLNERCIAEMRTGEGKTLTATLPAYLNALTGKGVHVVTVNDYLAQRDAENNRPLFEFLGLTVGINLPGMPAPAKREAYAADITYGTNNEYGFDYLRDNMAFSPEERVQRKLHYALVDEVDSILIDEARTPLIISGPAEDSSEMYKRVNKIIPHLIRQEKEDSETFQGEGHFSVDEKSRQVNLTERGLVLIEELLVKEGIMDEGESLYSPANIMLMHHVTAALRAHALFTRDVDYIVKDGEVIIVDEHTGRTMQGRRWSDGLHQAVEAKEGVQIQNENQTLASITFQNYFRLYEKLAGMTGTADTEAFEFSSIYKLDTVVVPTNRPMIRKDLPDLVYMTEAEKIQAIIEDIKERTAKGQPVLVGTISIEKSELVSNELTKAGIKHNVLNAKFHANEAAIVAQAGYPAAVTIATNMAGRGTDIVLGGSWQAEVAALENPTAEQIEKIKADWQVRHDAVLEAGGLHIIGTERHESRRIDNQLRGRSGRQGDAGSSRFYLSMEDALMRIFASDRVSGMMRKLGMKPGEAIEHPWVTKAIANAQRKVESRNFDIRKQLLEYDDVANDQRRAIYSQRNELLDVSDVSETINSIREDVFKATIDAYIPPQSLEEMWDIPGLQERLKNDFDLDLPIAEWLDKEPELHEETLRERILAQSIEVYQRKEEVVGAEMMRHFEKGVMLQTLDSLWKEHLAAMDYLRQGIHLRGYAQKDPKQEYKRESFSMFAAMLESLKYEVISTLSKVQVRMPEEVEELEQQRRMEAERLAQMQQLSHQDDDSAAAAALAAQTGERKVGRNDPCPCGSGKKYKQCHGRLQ

SMILES | Percent Effect [1] | Percent Effect [2] | Percent Effect [3] | Percent Effect [4] | Percent Effect [5] | Percent Effect (Trypanosoma cruzi) | Percent Effect [6] | Percent Effect [7] | Percent Effect (Homo sapiens) | Percent Effect [8] | Percent Effect [9] | Percent Effect [10] | Percent Effect [11]
Cc1noc([C@@H]2C[C@H]3CN(Cc4cc(C)on4)C[C@H]3O2)n1 | -0.923% | 10.4% | 2.67% | 5.31% | -5.26% | -4.63% | 9.68% | 12.4% | 10.4% | -9.84% | 3.17% | 6.41% | -8.87%
O=C1OCCC1N1CCN(C(=O)Cc2c[nH]c3ccccc23)CC1 (configuration not stated) | -0.412% | 18.9% | 6.13% | -14.5% | -1.41% | 3.49% | -9.62% | 15.7% | 9.19% | 15.5% | 12.3% | 23.5% | -11.1%
c1ccc(OC[C@]23COC[C@H]2CN(Cc2ccoc2)C3)nc1 | -3.19% | 10.7% | -2.04% | -1.7% | 1.05% | 4.05% | -57.9% | 12.1% | -8.07% | -23.7% | 3.12% | 17.5% | -6.62%
CCNC(=O)NC(=O)CNC1(c2noc(C)n2)CCCCC1 | -8.65% | 15.8% | 0.329% | -3.69% | -6.42% | 6.91% | -5.92% | 8.34% | 6.39% | 4.43% | 3.19% | -7.79% | -19.2%
O=C1CSC(c2cccs2)c2cnn(C3CCCC3)c2N1 (configuration not stated) | -5.94% | -12% | 7.29% | 3.55% | 10.9% | 3.73% | -35.7% | 8.5% | 24% | 28.5% | 4.23% | 20.5% | 66.9%
CCN1CCC2(CC1)CC(Nc1ncccn1)CO2 (configuration not stated) | -4.33% | 2.7% | -1.65% | -2.57% | 1.3% | 4.49% | 35.8% | 6.34% | 8.12% | 11.5% | 6.93% | 13.4% | -1.38%
CN1CCC2(COCc3cnc(N4CCOCC4)nc32)C1 (configuration not stated) | -1.86% | -1.33% | -1.51% | 5.52% | 4.35% | -1.18% | -0.528% | 5.36% | -2.62% | -6.09% | 0% | -5.13% | -1.41%
c1ccc(CN2CCO[C@H]3[C@H](OCCN4CCCC4)CC[C@@H]32)nc1 | -1.73% | -2.67% | 0.641% | 2.45% | 8.64% | -2.7% | -53.2% | -0.855% | -6.91% | -16.4% | 4.17% | 5% | 0.266%
CC(C)=CCN1C(=O)[C@H]2CC[C@@H]1CN(Cc1cccnc1N)C2 | 5.73% | 4.17% | 4.65% | 1.92% | 2% | -5.34% | 3.53% | 23.7% | 7.39% | -25.3% | 7.37% | 2.56% | 2.83%
